Test results from PubChem BioAssay (NCI).
Compounds without any hit were thinned out: in the full panel of roughly 83,000, 20% have a hit.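 Step 1: grow cells in 96-well plates. Step 2: add test compound at a single concentration. Step 3: incubate 48 h. Step 4: record percent growth.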 Calls of active or inactive are those of the source. Rule for the calls: active = growth percent below 10; inactive = the rest.

How the values were obtained:
Assay in all cases: NCI-60 one-dose screen, 48 h (100 = growth as untreated, 0 = no growth, -100 = all killed)
[1] = system: NCI-H23 lung
[2] = system: NCI-H226 lung
[3] = system: NCI-H322M lung; conditions: 10 µM unless noted
[4] = system: HOP-62 NSCLC
[5] = system: NCI-H460 lung
[6] = system: HOP-92 NSCLC
[7] = system: NCI-H522 lung
[8] = system: A549/ATCC NSCLC
[9] = system: 786-0 renal
[10] = system: COLO 205 colon
[11] = system: DU-145 prostate
[12] = system: K-562 leukemia
[13] = system: MALME-3M melanoma
[14] = system: MDA-MB-231 breast
[15] = system: RXF 393 renal
[16] = system: SF-268 CNS
[17] = system: SF-295 CNS
[18] = system: SF-539 CNS
[19] = system: UACC-257 melanoma
[20] = system: M14 melanoma

Measured: growth

CC(=O)/C=C/c1ccc(OCc2ccc(Cl)cc2)cc1
active: [7]; 100 µM -3.06% | [10]; 100 µM -21.9% | [13]; 100 µM -1.84% | [14]; 100 µM 9.42% | [19]; 100 µM -1.1%
inactive: [1]; 10 µM 90.9% | [1]; 100 µM 37.1% | [2]; 10 µM 100% | [2]; 100 µM 49.6% | [3] 52.5% [100 µM] | [4]; 10 µM 110% | [4]; 100 µM 44.9% | [5]; 10 µM 101% | [5]; 100 µM 26.1% | [6]; 10 µM 91.8% | [6]; 100 µM 11% | [7]; 10 µM 90.4% | [8]; 10 µM 75.9% | [8]; 100 µM 34.1% | [9]; 10 µM 88.1% | [9]; 100 µM 51.2% | [10]; 10 µM 122% | [11]; 10 µM 96.6% | [11]; 100 µM 52.9% | [12]; 10 µM 79.1% | [12]; 100 µM 26.1% | [13]; 10 µM 110% | [14]; 10 µM 117% | [15]; 10 µM 105% | [15]; 100 µM 55.5% | [16]; 10 µM 101% | [16]; 100 µM 52.3% | [17]; 10 µM 99.1% | [17]; 100 µM 39.9% | [18]; 10 µM 109% | [18]; 100 µM 44.4% | [19]; 10 µM 86.6% | [20]; 10 µM 98.2% | [20]; 100 µM 36.1%

CC1(Cc2ccccc2)CC2=C(C(=O)O1)C(c1ccccc1)NC(=O)N2 (stereo unspecified)
inactive: [1]; 10 µM unless noted 100% | [2]; 10 µM unless noted 101% | [3] 98.6% | [4]; 10 µM unless noted 97.4% | [5]; 10 µM unless noted 110% | [6]; 10 µM unless noted 77% | [7]; 10 µM unless noted 95.4% | [8]; 10 µM unless noted 112% | [9]; 10 µM unless noted 100% | [10]; 10 µM unless noted 106% | [11]; 10 µM unless noted 111% | [12]; 10 µM unless noted 78.4% | [13]; 10 µM unless noted 104% | [14]; 10 µM unless noted 103% | [15]; 10 µM unless noted 108% | [16]; 10 µM unless noted 110% | [17]; 10 µM unless noted 104% | [18]; 10 µM unless noted 94.5% | [19]; 10 µM unless noted 101%

O=C1/C(=C/c2cn(-c3ccccc3)nc2-c2ccccc2)SC(=S)N1c1ccccc1
inactive: [1]; 10 µM unless noted 95% | [2]; 10 µM unless noted 96.2% | [3] 99.2% | [4]; 10 µM unless noted 100% | [5]; 10 µM unless noted 107% | [6]; 10 µM unless noted 33.6% | [7]; 10 µM unless noted 91.3% | [8]; 10 µM unless noted 105% | [9]; 10 µM unless noted 105% | [10]; 10 µM unless noted 117% | [11]; 10 µM unless noted 102% | [12]; 10 µM unless noted 104% | [13]; 10 µM unless noted 94.5% | [14]; 10 µM unless noted 89.1% | [15]; 10 µM unless noted 107% | [16]; 10 µM unless noted 99.1% | [17]; 10 µM unless noted 97.5% | [18]; 10 µM unless noted 94.5% | [19]; 10 µM unless noted 107%

CC(=O)/C=C/c1ccc(OCc2ccc(C(C)(C)C)cc2)cc1
inactive: [1]; 10 µM 52.5% | [1]; 100 µM 31.7% | [2]; 10 µM 77.5% | [2]; 100 µM 38.3% | [3] 19.4% [100 µM] | [4]; 10 µM 88% | [4]; 100 µM 26.8% | [5]; 10 µM 84.4% | [5]; 100 µM 24.6% | [7]; 10 µM 76.1% | [8]; 10 µM 80.3% | [8]; 100 µM 41.8% | [9]; 10 µM 91.9% | [9]; 100 µM 20.7% | [10]; 10 µM 78.6% | [11]; 10 µM 89% | [11]; 100 µM 61% | [12]; 10 µM 39.1% | [12]; 100 µM 13.4% | [13]; 10 µM 86.4% | [13]; 100 µM 29% | [14]; 10 µM 84.2% | [15]; 10 µM 94.6% | [16]; 10 µM 94.2% | [16]; 100 µM 42.3% | [17]; 10 µM 69.6% | [17]; 100 µM 27.2% | [18]; 10 µM 78.4% | [18]; 100 µM 34.1% | [19]; 10 µM 70.6%
active: [7]; 100 µM -8.78% | [10]; 100 µM -65.6% | [14]; 100 µM -39.2% | [15]; 100 µM 1.8% | [19]; 100 µM 2.75%

O=C(/C=C/c1cccs1)Nc1ncc(Cc2ccc(Cl)c(Cl)c2)s1
inactive: [1]; 10 µM unless noted 91.4% | [2]; 10 µM unless noted 86% | [3] 76.5% | [4]; 10 µM unless noted 61.5% | [5]; 10 µM unless noted 48% | [6]; 10 µM unless noted 78.1% | [7]; 10 µM unless noted 38.9% | [8]; 10 µM unless noted 59.4% | [9]; 10 µM unless noted 75.2% | [10]; 10 µM unless noted 51.4% | [11]; 10 µM unless noted 59.5% | [12]; 10 µM unless noted 35.2% | [13]; 10 µM unless noted 53.1% | [14]; 10 µM unless noted 82.9% | [15]; 10 µM unless noted 72.8% | [16]; 10 µM unless noted 67.9% | [17]; 10 µM unless noted 30.2% | [18]; 10 µM unless noted 65.1% | [19]; 10 µM unless noted 90.8%

O=C(Nc1ncc(Cc2cccc(C(F)(F)F)c2)s1)c1ccc(-n2cnnn2)cc1
inactive: [1]; 10 µM unless noted 55% | [2]; 10 µM unless noted 69.3% | [3] 86.1% | [4]; 10 µM unless noted 104% | [5]; 10 µM unless noted 30.5% | [6]; 10 µM unless noted 86.2% | [7]; 10 µM unless noted 54.5% | [8]; 10 µM unless noted 34.4% | [9]; 10 µM unless noted 66.1% | [10]; 10 µM unless noted 121% | [11]; 10 µM unless noted 60.3% | [12]; 10 µM unless noted 21% | [13]; 10 µM unless noted 62.6% | [14]; 10 µM unless noted 96.9% | [15]; 10 µM unless noted 103% | [16]; 10 µM unless noted 55.4% | [17]; 10 µM unless noted 32.2% | [18]; 10 µM unless noted 47.9% | [19]; 10 µM unless noted 46.8% | [20]; 10 µM unless noted 41.4%
